Assay results published in the supplement of paper PMC10681739.

target: RUNX1 (UniProt Q01196); experiment: RUNX1 binding intensity (PBM fluorescence) in presence of ETS1, normalised to RUNX1-only experiment (arbitrary fluorescence units); higher = stronger binding; settings: RUNX1 concentration 2 nM; ETS1 concentration 25 nM
Description: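 Cooperative gcPBM on 36-bp genomic probes with neighbouring ETS1 and RUNX1 sites. Recombinant human RUNX1 (2 nM) was incubated alone or with ETS1 (25 nM) and detected with anti-RUNX1 antibody plus Alexa488 secondary. Values are medians over 4 replicate spots; the RUNX1+ETS1 data were normalised to the RUNX1-only data. The probes sit in constant array flanks that are not printed.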
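Further: Full-length recombinant human ETS1 or RUNX1 bound to double-stranded 36-bp genomic probes on microarrays, detected by protein-specific primary antibody and Alexa488 secondary, spot fluorescence as median of four replicate spots.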

RUNX1, sequence (Q01196 whole entry): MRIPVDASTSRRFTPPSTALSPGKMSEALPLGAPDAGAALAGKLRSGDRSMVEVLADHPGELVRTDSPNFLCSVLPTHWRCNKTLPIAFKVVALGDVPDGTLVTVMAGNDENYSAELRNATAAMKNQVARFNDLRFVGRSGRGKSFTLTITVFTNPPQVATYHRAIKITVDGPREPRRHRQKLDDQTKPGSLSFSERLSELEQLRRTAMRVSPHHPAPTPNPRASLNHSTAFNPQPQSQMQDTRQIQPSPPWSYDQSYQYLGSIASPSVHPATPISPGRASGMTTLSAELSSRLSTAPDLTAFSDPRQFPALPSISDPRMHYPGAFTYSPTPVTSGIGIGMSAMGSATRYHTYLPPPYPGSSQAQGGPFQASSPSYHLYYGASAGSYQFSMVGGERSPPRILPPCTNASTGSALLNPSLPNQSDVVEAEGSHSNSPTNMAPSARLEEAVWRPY

Sequence	RUNX1 binding intensity
CCCAAGCTACGGAAGTTAAACCTCAAACATGAAATC	1410
ATGCCTTCTTCCAGAGGATGTGGTCGCTACTAGTGG	868
AGAATCGCATCAGGATGTGGTGAGGGAGCACATTTG	969
GCTGGGGCAGGAAGCTTCTAGGCCACAGACAGGACG	865
CACTTCCCGTGGGAGGATCTTGGGCTGCGGCTAGGG	1850
GAGCACAGGAAAAGCTGGTGCCAACCACAAGTGCTT	971
TAGCCACTAACCGGAAACGTTAAACCACAGCTCCGT	7440
TTCAACAGGATATTGCTTTGTTACCACAGGCCCTTT	1490
AACAGTTGCATAGGAAGTGGTCAGCTCTCCTCCACC	999
AACCAAACAGCCACAGGAAGTGGTTTCTGTGATTCA	1960
TCTCCTTTCAGGAAGCTGCACCCAAACCACCCTCAG	949
GCTCTGCAGGATGTGGCTGTGACCGCAGTGAGGAGC	7480
ACCTCAAGCCCAGGATGTGGTTTGGCCACTATTGAG	1680
TTCACTTCCACCACTTCCTGTGGGTTTTGTTCATCC	5560
CTCTTCCTGCCTGTCCGTGGCTGGTGTGGTTTGCGT	2670
ATTTCGCTGAAAACAGGAAACCACGAAGCCCAGATG	1250
TCAGAACCAGGAAACTGAAGGCGGTTACTCCACATA	875
TGACTTCCTCCTCTTCACTAACAGAAACCTCAATTT	2570
CACCCCCCCAGTGCAGGAAGTGGTTTTCGAGGGCAG	1790
AGTTGGTTCCTTCCGGTGGGTTTGTGGGTTTGGGGT	2390
CCACCCACTTCCTGCCCTAGCTAGTGTGGTATTTTT	7970
